Screening results deposited in PubChem by National Center for Advancing Translational Sciences (NCATS).
Only some compounds are listed: those with a hit (about 9.3% of all), similar ones and a draw of the others.
SMN2 splice enh: enhancers of SMN2 splice variant expression. HEK293 SMN2-luciferase splicing reporter, luminescence, 30-36 h. Potency, µM (top dose mostly 46.1 µM), hits mostly activators. actives 2.8% (n = 210,000). AID 1458; note: nearly all actives have a fitted effect of over 55% in size
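qHTS luciferase splicing reporter: luminescence rises when SMN2 exon 7 is included in transfected HEK293 cells. Compound exposure lasted 30-36 h at 37C, with 4.5 mM final sodium butyrate as control, followed by a ONE-Glo read.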
NPC1 prom act: NPC1 promoter activation. actives 2.4% (n = 320,000). Huh7 NPC1 promoter luciferase reporter, 24 h. Potency, µM (doses to about 9.22 µM), most hits filed as activators; note: nearly all actives have a fitted effect of over 60% in size
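Luminescence read-out of NPC1 promoter-driven luciferase in stably transfected Huh7 cells; compounds delivered in DMSO and left 24 h at 37C, 5% CO2, qHTS titration format.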
Rab9 promoter act: activators of Rab9 promoter; Potency, µM (titrated, usually from 9.22 µM), hits mostly activators; AID 485297; Huh7 Rab9 promoter-luciferase reporter, luminescence, 24 h; actives 2.8% (n = 320,000); note: nearly all actives have a fitted effect of over 60% in size
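Huh7 cells stably carrying a Rab9 promoter-luciferase reporter, 1500 cells per well in OP-MEM I with 10% FBS, treated with compound 24 hours at 37C. Luciferase activity read by luminescence after 10 minutes with Amplite reagent.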
ELG1 genotoxic: inducers of genotoxicity in HEK293T ELG1-luciferase cells | HEK293T ELG1-luciferase reporter, luminescence, 16 h | Potency, µM (titrated, usually from 46 µM), hits mostly activators | actives 1.3% (n = 330,000) | AID 504466; note: nearly all actives have a fitted effect of over 60% in size
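Genotoxic stress is detected as increased luminescence from luciferase-tagged ELG1 in HEK293T cells, measured with ONE-Glo after a 16 hr treatment at 37 °C.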
FLuc counter: counter-screen for miR-21 project: firefly luciferase inhibitors or activators | P08659 | purified FLuc, Km substrates, luminescence inhibition | Potency, µM (highest dose often 57.5 µM), usual class: inhibitors | actives 6.9% (n = 360,000); note: nearly all actives have a fitted effect of over 55% in size
Target sequence (P08659 whole entry, looked up): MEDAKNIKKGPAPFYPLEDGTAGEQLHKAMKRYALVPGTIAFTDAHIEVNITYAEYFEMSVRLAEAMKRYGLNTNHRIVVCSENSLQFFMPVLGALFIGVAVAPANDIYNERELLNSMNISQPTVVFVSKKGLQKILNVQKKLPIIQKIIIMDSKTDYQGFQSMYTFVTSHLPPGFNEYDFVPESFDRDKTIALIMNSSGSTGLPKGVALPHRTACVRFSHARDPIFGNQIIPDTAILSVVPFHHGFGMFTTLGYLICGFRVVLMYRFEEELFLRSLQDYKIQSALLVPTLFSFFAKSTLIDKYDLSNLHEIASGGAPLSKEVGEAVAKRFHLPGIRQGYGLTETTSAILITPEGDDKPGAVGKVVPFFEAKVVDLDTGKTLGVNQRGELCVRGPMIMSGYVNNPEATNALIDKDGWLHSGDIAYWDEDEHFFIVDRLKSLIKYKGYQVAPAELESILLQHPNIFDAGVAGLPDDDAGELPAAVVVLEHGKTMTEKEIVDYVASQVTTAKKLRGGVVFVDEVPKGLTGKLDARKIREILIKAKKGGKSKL
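Biochemical qHTS of compounds, final roughly 60 µM downward over six points, against 10 nM purified firefly luciferase using Km concentrations of substrates (10 uM D-luciferin, 10 uM ATP) in Tris acetate pH 7.5 buffer; luminescence output.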
ELG1 repair inh: blocks ELG1-dependent DNA repair in HEK293T cells. HEK293T ELG1-luciferase reporter, luminescence, 16 h; DNA damage induced by 5-fluorouridine. Potency, µM (highest dose often 46.1 µM), most hits filed as inhibitors. actives 2.3% (n = 330,000); note: nearly all actives have a fitted effect of over 55% in size
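Luminescence from the luciferase reporter, measured 30 min after ONE-Glo reagent at room temperature, was the read-out. Beforehand, 2,000 cells per well were exposed for 16 hr at 37 °C to 5-fluorouridine together with compound or vehicle.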
Each line names hits and unclear results; the compound was inactive in the other large screens. Calls come from the whole dose curve; as a rule, active = well fitted curve in the direction sought with a large enough effect; inconclusive = small, poorly fitted or top-dose-only effect, or another doubt; inactive = no such curve, though single readings can be large; an effect the other way counts as inactive or inconclusive.

CCOc1ccc2cc(C(=O)c3ccccc3)c(=O)oc2c1	SMN2 splice enh inconclusive, Rab9 promoter act inconclusive, ELG1 genotoxic inconclusive, ELG1 repair inh inconclusive
COc1cc(NC(=O)CSc2nccn2C)cc(OC)c1OC	none (no result: NPC1 prom act, Rab9 promoter act, ELG1 genotoxic, ELG1 repair inh)
O=C(/C=C/c1ccc(F)cc1)NC(=S)N1CCN(c2ccccn2)CC1	NPC1 prom act inconclusive, Rab9 promoter act 2.5µM, FLuc counter 21µM (no result: SMN2 splice enh)
Cc1ccc2nc(NC(=O)C3CCCN(S(=O)(=O)c4cnc[nH]4)C3)sc2c1 (configuration not stated)	SMN2 splice enh inconclusive, NPC1 prom act inconclusive, Rab9 promoter act inconclusive, FLuc counter 12µM, ELG1 repair inh inconclusive
CSc1ccc(/C=C/C(=O)N2CCN(c3ccccn3)CC2)cc1	FLuc counter 13µM (no result: SMN2 splice enh)
COc1ccc([C@H](O)c2ccccn2)cc1	none (no result: NPC1 prom act, Rab9 promoter act, ELG1 genotoxic, FLuc counter, ELG1 repair inh)
O=c1cc(-c2ccccc2)[nH]n1-c1nc2ccccc2s1	FLuc counter 17µM
CCOc1ccc(CNC(=O)Cn2nc(C)c3nn(-c4ccc(Cl)cc4)c(C)c3c2=O)cc1	none (no result: SMN2 splice enh, NPC1 prom act, Rab9 promoter act, ELG1 genotoxic, ELG1 repair inh)
Nc1ccccc1C(=O)N1CCc2ccccc21	NPC1 prom act inconclusive, Rab9 promoter act inconclusive, FLuc counter 19µM, ELG1 repair inh inconclusive (no result: SMN2 splice enh)
O=C(Nc1cccc(Cl)c1)N1N=CCC1c1ccccc1 (configuration not stated)	none (no result: SMN2 splice enh)
CCN=C1S/C(=C\c2ccc(-c3cccc(C(=O)O)c3)o2)C(=O)N1CC	SMN2 splice enh 3.55µM, NPC1 prom act 0.631µM, Rab9 promoter act 0.398µM, ELG1 genotoxic 1.64µM, FLuc counter 0.757µM, ELG1 repair inh inconclusive
O=C(Nc1ccc2c(c1)OCO2)Nc1ccc(Br)cn1	SMN2 splice enh 13µM, NPC1 prom act 4µM, Rab9 promoter act 1.6µM, ELG1 genotoxic 7.3µM, FLuc counter 6µM, ELG1 repair inh inconclusive
Cc1cc(/C=C(\C#N)C(=O)O)c(C)n1-c1ccc(Br)cc1	FLuc counter 17µM (no result: SMN2 splice enh)
N#Cc1ccsc1NC(=O)CCc1ccccc1	SMN2 splice enh 12.6µM, Rab9 promoter act inconclusive, ELG1 genotoxic inconclusive, FLuc counter 15.1µM, ELG1 repair inh inconclusive
Cc1ccc(C)c(NC(=O)CN2C(=O)CCc3cc(S(=O)(=O)N4CCCCC4)ccc32)c1	none (no result: SMN2 splice enh, NPC1 prom act, Rab9 promoter act, ELG1 genotoxic, ELG1 repair inh)
COc1cc2c(c(OC)c1)C(c1cc(OC)c(OC)c(OC)c1)CC(=O)N2 (configuration not stated)	SMN2 splice enh inconclusive (no result: NPC1 prom act, Rab9 promoter act, ELG1 genotoxic, ELG1 repair inh)
O=C(NCc1ccc(Cl)cc1)c1cccc(S(=O)(=O)N2CCCC2)c1	ELG1 repair inh inconclusive (no result: SMN2 splice enh)
O=S(=O)(c1cccs1)N1CCN(Cc2nc3ccccc3s2)CC1	FLuc counter 16.9µM, ELG1 repair inh inconclusive
COc1ccccc1CNc1ncnc2c1c(-c1ccccc1)cn2-c1cccc(C)c1	none (no result: SMN2 splice enh, NPC1 prom act, Rab9 promoter act, ELG1 genotoxic, ELG1 repair inh)
COc1cccc(C(=O)NC2CC3CCCC(C2)N3CC(=O)Nc2ccccc2C(F)(F)F)c1 (configuration not stated)	ELG1 repair inh inconclusive (no result: SMN2 splice enh)
O=C(Nc1ccc(S(=O)(=O)NCc2ccccc2)cc1)Nc1ccc2c(c1)OCO2	SMN2 splice enh inconclusive, ELG1 genotoxic inconclusive, FLuc counter 21µM
C[C@H](CO)N1C[C@H](C)[C@@H](CN(C)C(=O)Nc2ccc3c(c2)OCO3)Oc2ccc(NC(=O)CCC(F)(F)F)cc2C1=O	none (no result: SMN2 splice enh, NPC1 prom act, Rab9 promoter act, FLuc counter)
Cc1ccc2nc(-c3ccc(NC(=O)COC(=O)c4cncc(Br)c4)cc3)sc2c1	SMN2 splice enh 0.562µM, NPC1 prom act inconclusive, Rab9 promoter act 0.316µM, ELG1 genotoxic 1.3µM, FLuc counter 1.69µM, ELG1 repair inh inconclusive
Cc1ccc(-c2nc3ccccc3s2)cc1NC(=O)COc1ccccc1	none (no result: NPC1 prom act, Rab9 promoter act, ELG1 genotoxic, ELG1 repair inh)
CN(C)/C=C/C(=O)c1ccc(Oc2ccccc2)cc1	SMN2 splice enh 13µM, NPC1 prom act inconclusive, Rab9 promoter act 1.4µM, ELG1 genotoxic 4.1µM, FLuc counter 4.3µM, ELG1 repair inh inconclusive
CCOc1cc(/C=N/NC(=O)Nc2ccccc2)ccc1O	Rab9 promoter act inconclusive, ELG1 genotoxic inconclusive, FLuc counter 9.53µM, ELG1 repair inh inconclusive (no result: SMN2 splice enh)
COCCCNC(=O)CSc1nc2cc(S(=O)(=O)N3CCCCC3)ccc2o1	none (no result: SMN2 splice enh)
Cn1c2ccccc2c2ncn(CCCN3CCOCC3)c(=O)c21	SMN2 splice enh inconclusive
Cc1ccccc1OCc1nnc(SCC(=O)Nc2ccc3nc(SCC(=O)NC(C)(C)C)sc3c2)n1C	ELG1 repair inh inconclusive
Fc1ccc(CCN2CCN=C2Nc2ccccc2)cc1	ELG1 repair inh inconclusive (no result: SMN2 splice enh)
COc1ccc(S(=O)(=O)Nc2cccc(-c3ccc(N4CCCCCC4)nn3)c2)cc1OC	FLuc counter 6µM (no result: SMN2 splice enh)
